# Most compounds without a hit are left out; they make up all but 1.5% or so of the library.
# PI5P4Ka inh – qHTS for Inhibitors of phosphatidylinositol 5-phosphate 4-kinase (PI5P4K); actives 1.2% (n = 330,000); Phosphatidylinositol 5-phosphate 4-kinase type-2 alpha (Homo sapiens), P48426; AID 652105, 2013; PI5P4Kalpha enzyme, ADP-Glo luminescence, 60 min; hits give low values; max response, %; active means max response of -50% or lower; inconclusive means between -30% and -50%; inactive means -30% or higher; further: value at the top dose of about 77 µM
#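 Quantitative HTS of the MLSMR library against PI5P4Kalpha with substrate. ATP added last at 5 microM final; room temperature, 60 minutes. Remaining ATP depleted, ADP converted and read as luminescence.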
# RECQ1 inh-1 – qHTS Assay for Inhibitors of RecQ-Like Dna Helicase 1 (RECQ1); ATP-dependent DNA helicase Q1 (Homo sapiens), P46063; actives 0.54% (n = 240,000); Potency, µM (highest dose often 57.3 µM), hits mostly inhibitors; RECQ1 DNA unwinding, red fluorescence kinetic read; further: nearly all actives have a fitted effect of over 30% in size
#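 50 nM RECQ1T1 preincubated 15 min with compound in Tris pH 8.0 buffer with MgCl2, DTT, Tween-20 and 2.5 ug/ml poly(dI-dC); started with 200 nM TAMRA/BHQ-2 forked duplex and 2 mM ATP. Unwinding read as fluorescence (525/598 nm), two reads 2 h apart.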
# GCN5L2 inh – qHTS Assay for Inhibitors of GCN5L2. Histone acetyltransferase KAT2A (Homo sapiens), Q92830. GCN5L2 HAT assay, ThioGlo1 CoA-SH fluorescence. Potency, µM (series often up to 58.9 µM), most hits filed as inhibitors. actives 0.21% (n = 390,000)
#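 GCN5L2 (20 nM) in 50mM HEPES pH 7.5, 0.1mM EDTA, 0.01% Tween-20 preincubated 15 min with compounds at room temperature. Reaction started with H3(1-25) 75uM, acetyl-CoA 70uM, ThioGlo1 50uM; CoA-thiol fluorescence (Ex340/Em540) read at 0 and 20 min.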
# FEN1 inhibitor – qHTS Assay for the Inhibitors of Human Flap endonuclease 1 (FEN1); P39748; Recombinant FEN1 flap cleavage, fluorescence, 15 min; Potency, µM (series often up to 114 µM), actives largely listed as inhibitors; actives 0.35% (n = 390,000); AID 588795, 2011; further: nearly all actives have a fitted effect of over 65% in size
# Target sequence (P39748 whole entry, looked up): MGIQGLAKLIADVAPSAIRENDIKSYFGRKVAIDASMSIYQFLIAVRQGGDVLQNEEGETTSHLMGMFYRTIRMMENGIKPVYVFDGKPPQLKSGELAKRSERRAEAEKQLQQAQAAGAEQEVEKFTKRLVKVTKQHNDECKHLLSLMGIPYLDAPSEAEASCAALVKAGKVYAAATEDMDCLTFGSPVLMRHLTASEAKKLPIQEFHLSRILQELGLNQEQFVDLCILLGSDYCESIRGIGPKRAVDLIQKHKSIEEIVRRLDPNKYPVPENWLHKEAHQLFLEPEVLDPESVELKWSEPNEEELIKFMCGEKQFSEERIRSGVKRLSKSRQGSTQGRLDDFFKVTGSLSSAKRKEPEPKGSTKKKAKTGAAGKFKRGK
#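 In this screen, 50 nM flap DNA substrate was added to 10 nM FEN1 pretreated with compound for 15 min at room temperature; cleavage was followed with reads at 0 and 15 min, and Hill fitting gave concentration–response parameters.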
# BLM helicase inh – qHTS Assay for Inhibitors of Bloom's syndrome helicase (BLM); AID 2528, 2010; actives 0.2% (n = 350,000); recombinant BLM DNA unwinding, fluorescence dequenching; Potency, µM (doses to about 56.1 µM), most hits filed as inhibitors; further: nearly all actives have a fitted effect of over 35% in size
# APE1 inh-1 – qHTS Assay for Inhibitors of the Human Apurinic/apyrimidinic Endonuclease 1 (APE1). DNA repair nuclease/redox regulator APEX1 (Homo sapiens), P27695. recombinant APE1, TAMRA/BHQ-2 abasic DNA cleavage fluorescence. Potency, µM (series often up to 65.8 µM), most hits filed as inhibitors. actives 0.35% (n = 350,000); further: nearly all actives have a fitted effect of over 55% in size
# Target sequence (P27695 whole entry, looked up): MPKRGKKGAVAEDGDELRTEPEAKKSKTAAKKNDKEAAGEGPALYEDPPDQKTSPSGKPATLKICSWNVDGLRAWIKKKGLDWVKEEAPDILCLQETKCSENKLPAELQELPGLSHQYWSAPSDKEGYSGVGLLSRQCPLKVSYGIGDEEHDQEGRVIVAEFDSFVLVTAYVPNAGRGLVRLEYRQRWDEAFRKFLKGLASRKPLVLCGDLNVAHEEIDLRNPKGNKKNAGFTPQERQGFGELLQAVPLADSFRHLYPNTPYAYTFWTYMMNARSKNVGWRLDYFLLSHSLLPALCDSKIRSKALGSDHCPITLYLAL
#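 Endonuclease cleavage of a quenched abasic-site DNA duplex (50 nM) by APE1 (0.75 nM) was tracked by TAMRA dequenching. Compounds were preincubated with enzyme 15 min at room temperature; data normalized to buffer-only and DMSO wells plus NSC13755 control.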
# DNA dye displace – Counterscreen for APE1 Inhibitors: Fluorescent Dye Displacement Assay. actives 7% (n = 480). AID 2564, 2010. Potency, µM (doses to about 28.5 µM), hits mostly inhibitors. shares compounds with APE1 inh-1. DNA fluorescent dye displacement counterscreen, fluorescence;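 further: loss of thiazole orange fluorescence as the dye is displaced from duplex DNA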
# Endo IV inh – Counterscreen for APE1 Inhibitors: qHTS Assay for Inhibitors of Endonuclease IV | shares compounds with APE1 inh-1 | E. coli Endo IV, fluorogenic AP-site DNA cleavage | Potency, µM (series often up to 27.1 µM), hits mostly inhibitors | AID 2565, 2010 | actives 4% (n = 560)
# APE1 inh-2 – Confirmation qHTS Assay for Inhibitors of the Human Apurinic/apyrimidinic Endonuclease 1 (APE1). shares compounds with APE1 inh-1. purified APE1, fluorogenic abasic-site DNA cleavage. Potency, µM (series often up to 57.1 µM), most hits filed as inhibitors. AID 2572, 2010. actives 44% (n = 750); further: nearly all actives have a fitted effect of over 30% in size
# APE1 FP – qHTS FP-Based Assay for Inhibitors of the Human Apurinic/apyrimidinic Endonuclease 1 (APE1). shares compounds with APE1 inh-1. APE1 binding to TAMRA-labelled double-stranded DNA, fluorescence polarization displacement. Potency, µM (doses to about 28.5 µM), actives largely listed as inhibitors. actives 7% (n = 480)
# RECQ1 conf – Confirmation qHTS Assay for Inhibitors of RecQ-Like Dna Helicase 1 (RECQ1); RECQ1 helicase DNA unwinding, fluorescence; Potency, µM (series often up to 229 µM), hits mostly inhibitors; shares compounds with RECQ1 inh-1; actives 28% (n = 610); further: nearly all actives have a fitted effect of over 45% in size
# ADP FP counter – Counterscreen for RECQ1 Inhibitors: ADP Fluorescence Polarization Displacement Assay. Potency, µM (doses to about 228 µM), actives largely listed as inhibitors. actives 27% (n = 530). shares compounds with RECQ1 inh-1. ADP fluorescence polarization displacement counterscreen; further: nearly all actives have a fitted effect of over 45% in size
# RECQ1 inh-2 – Confirmation qHTS Assay for Inhibitors of RecQ-Like Dna Helicase 1 (RECQ1) - Round 2 Cherry Picks. shares compounds with RECQ1 inh-1. Potency, µM (titrated, usually from 119 µM), usual class: inhibitors. recombinant RECQ1 DNA unwinding, red fluorescence. actives 15% (n = 1,100); further: nearly all actives have a fitted effect of over 50% in size
# A number is an active result; i = inactive; ? = inconclusive; nt = not tested or not shown; ! = repeats disagree; [ ] = another dose, or the depositor's remark. Unless noted, the call rests on the fitted dose curve; in most records, active means well fitted curve in the direction sought with a large enough effect; inconclusive means small, poorly fitted or top-dose-only effect, or another doubt; inactive means no such curve, though single readings can be large; an effect the other way counts as inactive or inconclusive.
SMILES,PI5P4Ka inh,RECQ1 inh-1,GCN5L2 inh,FEN1 inhibitor,BLM helicase inh,APE1 inh-1,DNA dye displace,Endo IV inh,APE1 inh-2,APE1 FP,RECQ1 conf,ADP FP counter,RECQ1 inh-2
Nc1ccc(Nc2ccccc2)c(S(=O)(=O)O)c1,i,?,i,i,i,14µM,?,i,?,?,nt,nt,?
O=C(CSc1nccc(=O)[nH]1)N1N=C2/C(=C/c3ccco3)CCCC2C1c1ccco1 (stereo not drawn),-58,16µM,?,i,i,13µM,i,i,8.9µM,i,?,?,?
CC(=O)Nc1ccc(C(=O)Nc2nc(-c3cccnc3)cs2)cc1,i,i,i,i,i,i,nt,nt,i,nt,nt,nt,nt
C=Cc1c(C)/c2[n-]/c1=C\c1[n-]c(c(CC)c1C)/C=c1\[n-]c3c(c1C)C(=O)C(C(=O)[O-])C=3c1[n-]c(c(C)c1CCC(=O)[O-])\C=2.[Cu].[Na+].[Na+] (stereo not drawn),nt,1.1µM,2.5µM,nt,11µM,nt,nt,16µM,2.8µM,nt,2.8µM,45µM,nt
O=C(NCCN1CCN(c2cccc(Cl)c2)CC1)C1CCCN(S(=O)(=O)c2cnc[nH]2)C1 (stereo not drawn),i,i,i,i,i,i,nt,nt,nt,nt,nt,nt,nt
Cc1ccc2c(=O)c3ccccc3n(CCCN)c2c1C,nt,32µM!,?,nt,i,4.5µM!,14µM,i,8.9µM,i,nt,nt,18µM
Cc1cccc(NC(=O)C2C(c3ccccc3)C2(Cl)Cl)c1 (stereo not drawn),i,?,i,?,i,i,nt,nt,nt,nt,nt,nt,i
NCCNCCNCCN,i,i,i,i,i,i,nt,nt,nt,nt,nt,nt,nt
O=C(NCc1n[nH]c(=S)n1-c1cccc(C(F)(F)F)c1)c1ccc(S(=O)(=O)N2CCCC2)cc1,i,i,i,i,i,i,nt,nt,nt,nt,i,i,nt
CC(=O)NC1=NN(C(C)=O)C(C)(c2ccccc2)S1 (stereo not drawn),nt,40µM,i,i,?,2.8µM,i,i,1.4µM,i,nt,nt,i
O=c1oc2c(O)c(O)cc3c(=O)oc4c(O)c(O)cc1c4c23,-100,0.56µM,?,1.6µM,2µM,0.045µM!,0.089µM,?,0.014µM,28µM,?,4.5µM,nt
Cc1c2c(c(O)c3c(O)cccc13)C(=O)O[C@H]2C1C(N(C)C)C(O)=C(C(N)=O)C(=O)[C@H]1O (stereo partly drawn),nt,3.2µM,3.2µM,nt,18µM,2µM,10µM,i,1.4µM,2.2µM,40µM,16µM,?
CCOc1ccccc1NC(=O)CN(C)S(=O)(=O)c1cccc2nsnc12,i,i,i,i,i,i,i,i,i,?,nt,nt,nt
Cn1cnnc1Sc1ccc(/C=C(\CC(=O)O)c2nc3ccccc3s2)cc1[N+](=O)[O-],?,i,i,i,i,i,nt,nt,nt,nt,i,i,nt
COc1ccc(C(=O)CC(=O)c2ccc(C(C)(C)C)cc2)cc1,i,32µM,32µM,i,i,8.9µM,?,i,7.9µM,?,13µM,?,?
Cc1c(C(=O)OCc2ccccc2)[nH]c2c1C(=O)CC(c1ccco1)C2 (stereo not drawn),-51,32µM,i,?,i,25µM,i,i,14µM,i,nt,nt,?
CC/C(=C/c1sc2ccc(C)cc2[n+]1CCCS(=O)(=O)[O-])SC,i,?,i,i,i,i,nt,nt,nt,nt,nt,nt,i
C=C(C)C(=O)Nc1cccc(C2=NOC3(C2)C[C@@H](C(N)=O)N(C(=O)c2ccc(OC)cc2)C3)c1 (stereo partly drawn),?,7.9µM,i,?,i,?,nt,nt,?,nt,25µM,35µM,nt
